Usually AC50 stands for the concentration at which the activity in the assay is half-maximal. A word on the IC50: it is the concentration that gives 50% inhibition. What is called viability is a read-out of living cells in per cent, often relative to untreated cells.

The record followed here is PubChem BioAssay.

Results filed as inconclusive are left out. Calls of active or inactive are those of the source.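 How the source made its calls, unless noted: active means normalized viability below 100% at a tested concentration; inactive means the rest.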

Assay [1] is described as follows: growth inhibition of DIPG glioma cells, dose response, cell-based, SU-DIPG-XVII, MIPE5.0, CellTiter-Glo, qHTS (AID 1347060; cut-off not given, nearly all actives have AC50 up to about 26 µM;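 on AC50: cells exposed to compound for 48 hours before viability readout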). Conditions: SU-DIPG-XVII viability, CellTiter-Glo ATP luminescence. On the technique in general: In ATP-based viability assays light output follows the ATP content of the culture.
Assay [2] in a line: growth inhibition of DIPG glioma cells, dose response, cell-based, SU-DIPG-XIII, MIPE5.0, CellTiter-Glo, qHTS (AID 1347064; cut-off not given, nearly all actives have AC50 up to about 23 µM;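 on AC50: cells exposed to compound for 48 hours before the viability read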). Conditions: SU-DIPG-XIII viability, CellTiter-Glo ATP luminescence.
A short description of assay [3]: JHH-DIPG-1 glioma cell viability, MIPE5.0 library, CellTiter-Glo luminescence, qHTS (AID 1347067; cut-off not given, nearly all actives have AC50 up to about 26 µM;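 further: cells exposed to compound for 48 hours before readout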). As to conditions: JHH-DIPG-1 glioma viability, CellTiter-Glo ATP luminescence.
A short description of assay [4]: SU-DIPG-XXV glioma cell viability, MIPE5.0 library, qHTS (AID 1347068; cut-off not given, nearly all actives have IC50 up to about 30 µM;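 on IC50: cells exposed to compound for 48 hours before viability readout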). A general note: qHTS replaces the single test concentration by a dilution series.
Assay [5] is described as follows: sensitizers of A549 cells to miR-34 induction, primary screen, imaging, A549 dox-inducible miR-34, nuclei and caspase counts (AID 1347080;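 active means compounds whose cell count with miR-34 switched on is under 0.7 times the count with it off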). Conditions: A549 miR-34 inducible, Hoechst nuclei count, 48 h.
A short description of assay [6]: survival rescue of mitochondrial mutant cells in low glucose, primary screen, MELAS cybrids, Rieske KO mouse fibroblasts, CellTiter-Glo (AID 1508586;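 active means mean z-score across replicates of 1.96 or higher in either the MELAS or the Rieske mutant cell line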;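 further: z relative to plate mean and SD of compound and empty wells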).
Assay [7] in a line: viability loss in pontine glioma line – cell-based, SU-DIPG-XXV, MIPE5.0, CellTiter-Glo, qHTS, dose response (AID 1347065; cut-off not given, nearly all actives have AC50 up to about 26 µM;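 further: cells exposed to compound for 48 hours before ATP readout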). Conditions: CellTiter-Glo ATP luminescence.
A short description of assay [8]: ovarian cancer cell viability with rucaparib, profiling panel, oncology-focused library, rucaparib conditional (AID 1508598). Conditions: patient-derived ovarian cancer cells, CellTiter-Glo viability, 144 h, stronger effect = lower value.
The mark [9] stands for this setting: stronger effect = lower value, cell number ratio, induced over uninduced.
Where [10] appears, read: measured here: relative caspase fold change +Dox/-Dox.
Setting [11] is: measured here: total cells with miR-34 induction, stronger effect = lower value.
The mark [12] stands for this setting: measured here: total cells without miR-34 induction.
[13] abbreviates: MELAS cybrid survival, CellTiter-Glo 48 h, stronger effect = higher value.
[14] abbreviates: Rieske KO mouse fibroblast survival, CellTiter-Glo 72 h.

Turning to `C[C@@H]1CN(CC(=O)N2CC(C)(C)c3ncc(Cc4ccc(F)cc4)cc32)[C@@H](CN2CCOC[C@H]2C)CN1`, the compound was called inactive in assay [1], in assay [2], in assay [3] and in assay [4].

As for `Cn1cnc(-c2cc3nccc(Oc4ccc(NC(=S)NC(=O)Cc5ccccc5)cc4F)c3s2)c1`, the AC50 was 16.6 µM (active) in assay [1] and 18.6 µM (active) in assay [2]. In assay [4], the IC50 was 4.17 µM (active). In addition, the fold change was 0.83 (inactive) in assay [5] (setting [9]) and 1.19 in assay [5] (setting [10]). The cell count was 3930 in assay [5] (setting [11]) and 4730 in assay [5] (setting [12]). Moreover, the z-score in assay [6] (setting [13]) was -0.555 (inactive); in assay [6] (setting [14]), -0.0569.

Take `Cc1c(F)cc(C(=O)NC2CC2)cc1-c1ccc(C(=O)NCC(C)(C)C)cn1`: the result in assay [1], in assay [2], in assay [3] and in assay [4] was inactive. In addition, the fold change in assay [5] (setting [9]) is 0.832 (inactive); in assay [5] (setting [10]) it was 0.447. For the same compound, the figures for the cell count in assay [5] (setting [11]) and in assay [5] (setting [12]) were 7400 and 8890, respectively. Further, the figures for the z-score in assay [6] (setting [13]) and in assay [6] (setting [14]) were -0.46 (inactive) and 0.488, respectively.

Take `CC1=C2[N-][C@H]([C@H](CC(N)=O)[C@@]2(C)CCC(=O)NC[C@@H](C)OP(=O)([O-])O[C@H]2[C@@H](O)[C@@H](n3cnc4cc(C)c(C)cc43)O[C@@H]2CO)[C@]2(C)N=C(C(C)=C3N=C(C=C4N=C1[C@@H](CCC(N)=O)C4(C)C)[C@@H](CCC(N)=O)[C@]3(C)CC(N)=O)[C@@H](CCC(N)=O)[C@]2(C)CC(N)=O.O.[Co+2]`: the result in assay [1] and in assay [7] was inactive.

For `CC(C)NC(=O)N1CC[C@H](N=C2Nc3cc(F)ccc3N(CC(F)F)c3ccc(Cl)cc32)C1`, the result in assay [1], in assay [2], in assay [3] and in assay [4] was inactive.

Turning to `Cc1noc(-c2ccc(-c3ccc(C4(C(=O)O)CC4)cc3)cc2)c1NC(=O)O[C@H](C)c1ccccc1`, the half-maximal activity concentration (AC50) in assay [1] and in assay [7] was 23.5 µM (active) throughout.

On to `Cn1cc(-c2ccc3c(c2)CCN3C(=O)Cc2cccc(C(F)(F)F)c2)c2c(N)ncnc21`, for which the result in assay [1], in assay [2], in assay [3] and in assay [4] was inactive. In addition, the fold change in assay [5] (setting [9]) is 0.811 (inactive); in assay [5] (setting [10]) it was 0.484. The cell count in assay [5] (setting [11]) turned out to be 4720; in assay [5] (setting [12]), 5820. The z-score was -0.412 (inactive) in assay [6] (setting [13]) and -1.76 in assay [6] (setting [14]). The viability in assay [8] (at 0.000305 µM, OCI-C5x cells, with rucaparib 10 µM, 100% = cells with rucaparib alone) is 120% (inactive); in assay [8] (at 0.000305 µM, OCI-C5x cells, without rucaparib), 118% (inactive); in assay [8] (at 0.000305 µM, OCI-P5x cells, with rucaparib 20 µM, 100% = cells with rucaparib alone), 89.4% (active); in assay [8] (at 0.000305 µM, OCI-P5x cells, without rucaparib), 96.4% (active); in assay [8] (at 0.00122 µM, OCI-C5x cells, with rucaparib 10 µM, 100% = cells with rucaparib alone) it was 116% (inactive); in assay [8] (at 0.00122 µM, OCI-C5x cells, without rucaparib) it was 114% (inactive). In addition, the viability in assay [8] (at 0.00122 µM, OCI-P5x cells, with rucaparib 20 µM, 100% = cells with rucaparib alone) was 90.8% (active); in assay [8] (at 0.00122 µM, OCI-P5x cells, without rucaparib), 99.7% (active); in assay [8] (at 0.00488 µM, OCI-C5x cells, with rucaparib 10 µM, 100% = cells with rucaparib alone), 116% (inactive); in assay [8] (at 0.00488 µM, OCI-C5x cells, without rucaparib) it was 115% (inactive); in assay [8] (at 0.00488 µM, OCI-P5x cells, with rucaparib 20 µM, 100% = cells with rucaparib alone), 92.8% (active); in assay [8] (at 0.00488 µM, OCI-P5x cells, without rucaparib), 101% (inactive). Besides, the viability is 107% (inactive) in assay [8] (at 0.0195 µM, OCI-C5x cells, with rucaparib 10 µM, 100% = cells with rucaparib alone); 114% (inactive) in assay [8] (at 0.0195 µM, OCI-C5x cells, without rucaparib); 98% (active) in assay [8] (at 0.0195 µM, OCI-P5x cells, with rucaparib 20 µM, 100% = cells with rucaparib alone); 107% (inactive) in assay [8] (at 0.0195 µM, OCI-P5x cells, without rucaparib); 106% (inactive) in assay [8] (at 0.0781 µM, OCI-C5x cells, with rucaparib 10 µM, 100% = cells with rucaparib alone); 113% (inactive) in assay [8] (at 0.0781 µM, OCI-C5x cells, without rucaparib). The viability in assay [8] (at 0.0781 µM, OCI-P5x cells, with rucaparib 20 µM, 100% = cells with rucaparib alone) is 88% (active); in assay [8] (at 0.0781 µM, OCI-P5x cells, without rucaparib), 101% (inactive); in assay [8] (at 0.313 µM, OCI-C5x cells, with rucaparib 10 µM, 100% = cells with rucaparib alone), 109% (inactive); in assay [8] (at 0.313 µM, OCI-C5x cells, without rucaparib) it was 125% (inactive); in assay [8] (at 0.313 µM, OCI-P5x cells, with rucaparib 20 µM, 100% = cells with rucaparib alone), 79.9% (active); in assay [8] (at 0.313 µM, OCI-P5x cells, without rucaparib) it was 107% (inactive). Moreover, the viability in assay [8] (at 1.25 µM, OCI-C5x cells, with rucaparib 10 µM, 100% = cells with rucaparib alone) was 123% (inactive); in assay [8] (at 1.25 µM, OCI-C5x cells, without rucaparib) it was 144% (inactive); in assay [8] (at 1.25 µM, OCI-P5x cells, with rucaparib 20 µM, 100% = cells with rucaparib alone), 74.9% (active); in assay [8] (at 1.25 µM, OCI-P5x cells, without rucaparib), 109% (inactive); in assay [8] (at 5 µM, OCI-C5x cells, with rucaparib 10 µM, 100% = cells with rucaparib alone), 7.91% (active); in assay [8] (at 5 µM, OCI-C5x cells, without rucaparib), 79% (active). Further, the viability in assay [8] (at 5 µM, OCI-P5x cells, with rucaparib 20 µM, 100% = cells with rucaparib alone) was 53% (active); in assay [8] (at 5 µM, OCI-P5x cells, without rucaparib), 69.3% (active).
